Compounds with a hit are over-represented: about 1.3% of the library has one in this group of screens.
p53 reactivator = restores transcriptional activity of mutant p53 | H1299 p53-A138V BP100-luciferase reporter, luminescence, 24 h | Potency, µM (doses to about 92.2 µM), without a hit: top-dose activity change, positive = activation, hits mostly activators | 320,000 compounds, 0.063% hits; also: potency is read from the fitted curve at half-maximal effect; % of control where 0% means no effect; nearly all actives have a fitted effect of over 45% in size
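p53-null H1299 cells stably carrying temperature-sensitive p53-A138V and a BP100-luciferase reporter were pinned with compounds (4-point, 1:5 series) and held 24 hrs at 37 deg C. Luminescence was read 10 min after detection reagent.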
IL-2 act = activates IL-2 in a cell-based reporter assay; IL-2 activation reporter assay, cell-based qHTS; stimulated with anti-CD3/CD4/CD28 beads; in transgenic mouse T cells; activation, % (series mostly up to about 46 µM); 360,000 compounds, 0.065% hits; in the data active = activation above about 50%; inconclusive = mostly about 30% to 49%; also: 0% is about no effect
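Readout: EGFP and DsRed signals by fluorescent plate cytometry. Unstimulated transgenic mouse T cells received compound 60 min before antibody-bead stimulation, then incubated 18 h at 37 degrees C.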
TCR act = activates T cell receptor signaling; primary human leukocytes, anti-CD3, IL-2 HTRF, 48 h; Potency, µM (highest dose often 9.22 µM), inactives show at the top dose activation of IL-2 secretion, actives largely listed as activators; 330,000 tested, under 10 active; also: % of control where 0% means no effect
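Primary human leukocytes were stimulated with a-CD3 beads plus compounds for 48 hr without co-stimulation; secreted IL-2 was quantified by HTRF using a-IL-2-K (europium cryptate) and a-IL-2-d2, excited at 320nm with acceptor emission read at 665nm.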
BRCA1 expr act = increases BRCA1 expression | Potency, µM (titrated, usually from 46.1 µM), for inactives: at the top dose activation, usual class: activators | MCF7-BRCA1-FFLuc reporter, luminescence, 48 h; response scale: scaled: vehicle 0%, 10 µM genistein 100% | 380,000 compounds, 1.1% hits | AID 624202; also: potency is read from the fitted curve at half-maximal effect; nearly all actives have a fitted effect of over 80% in size
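Luminescence from a BRCA1-driven firefly luciferase in MCF7 cells was the read-out, taken 15 min after substrate addition following 48 h compound exposure at 37 °C. Data were normalized to a 10 microM genistein control and DMSO vehicle.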
Mito fusion yeast = inhibitors of mitochondrial division or activators of mitochondrial fusion; S. cerevisiae fusion-defective mutant growth rescue, CellTiterGlo 48 h; Potency, µM (highest dose often 46.1 µM), for the others: at the top dose growth rescue (activation), actives largely listed as activators; 320,000 compounds, 0.23% hits; AID 485298; also: potency is read from the fitted curve at half-maximal effect; % of control where 0% means no effect; nearly all actives have a fitted effect of over 45% in size
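Temperature-sensitive fusion-defective S. cerevisiae (e.g. fzo1-1, mgm1-5) were grown with compound in YPEG medium (3% ethanol, 3% glycerol) for 48 hours at 37C. Growth rescue was measured as viability by CellTiterGlo luminescence after 10 minutes at ambient.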
An asterisk follows results filed as active; u = inconclusive; x = no result shown; ! = a repeat was not active; [ ] = another dose, or the depositor's remark. Unless noted, calls follow the shape of the dose curve; as a rule, active = well fitted curve in the direction sought with a large enough effect; inconclusive = small, poorly fitted or top-dose-only effect, or another doubt; inactive = no such curve, though single readings can be large; an effect the other way counts as inactive or inconclusive.

SMILES	p53 reactivator	IL-2 act	TCR act	BRCA1 expr act	Mito fusion yeast
Cc1cc2cc(CNC(=O)Nc3ccccc3)ccc2[nH]1	14.8%	0.3	-48.5%	11.2µM*	1.2%
Cc1cc(C(=O)CSc2n[nH]c(N)n2)c(C)n1-c1cccc(F)c1	21.9%	-1.5	4.2%	12.6µM*	-3.8%
C1=Nc2ccccc2CN1c1ccccc1	u	-0.8	-4.8%[46.1 µM]	7.08µM*	-1.3%
O=C(/C=C/C=C/c1ccccc1)c1ccco1	22.4µM*	-3.9	1.9%	95.9%	-11.5%
O=C(COC(=O)CNC(=O)c1ccccc1)Nc1nc(-c2ccccc2)cs1	u	-2.7	0.5%[46.1 µM]	6.31µM*	0.1%
CC(C)(C)Cc1nc(-c2ccccn2)no1	u	-2.9	-1.0%	10µM*	-4.9%
CCCCNc1c(C(=O)OCC)c(C)nc2c1cnn2CC	x	-0.6	5.5%	0.0%	23.1µM*
Cc1ccc2nc(SCc3nc4ccccc4c(=O)[nH]3)[nH]c2c1	-0.1%	0.5	3.1%	3.98µM*	u
COc1ccc(-n2nc3ccc(NC(=O)c4c(OC)cccc4OC)cc3n2)cc1	x	x	x	-13.9%	x
COc1cccc(C(=O)O/N=C/c2ccc(Sc3ccc(C)cc3)nc2)c1	4.1%	-2.4	-17.3%	7.08µM*	-2.2%
O=C(NCC1CCCO1)Nc1ccc(Cl)cc1 (stereo not given)	x	0.0	1.7%	10µM*	-1.5%
COc1ccc(-c2nn(-c3ccccc3)cc2C(=O)O)cc1	0.5%	-1.3	-0.7%	1.4%	0.6%
COCCCNC(=S)NC(=O)c1ccc(C)cc1	u	0.7	-5.5%[46.1 µM]	6.31µM*	-10.6%
Cc1ccc(C(=O)Nc2nc(-c3ccc4c(c3)OCCO4)cs2)o1	x	0.4	x	8.91µM*	x
CCCC(c1nnnn1C1CCCC1)N1CCN(c2ccccc2F)CC1 (stereo not given)	5.7%	0.0	-1.6%	-28.5%	8.91µM*
COc1cccc(C(N)=O)c1	x	-0.4	3.6%	5.5%	x
Nc1nc(-c2ccc(-c3ccccc3)cc2)cs1	19.1%	-0.5	2.5%	u	0.4%
O=S(=O)(Nc1cccc(-c2ccc(N3CCCCCC3)nn2)c1)c1ccccc1Cl	10.0%	-0.1	-2.3%	74.5%	-0.8%
c1ccc(-c2cnnc(-c3ccccn3)n2)cc1	x	-2.5	2.0%	4.47µM*	x
CC(=O)c1ccc([N+](C)(C)C)cc1	x	x	x	1.9%	x
CCOC(=O)c1ccc(N2C(=O)c3[nH]nc(-c4ccc(OC)cc4)c3C2c2ccc(C)cc2)cc1 (stereo not given)	x	x	x	-65.7%	x
Cc1nc2ccccc2nc(=O)c1NNc1ccccc1	u	-2.4	2.3%[46.1 µM]	5.01µM*!	21.4%
CCOC(=O)c1cnc(SCC(=O)c2ccc(Cl)cc2)nc1N	11.7%	2.3	-1.0%	47.7%	-3.1%
Fc1ccc(Cc2cn3cc(-c4ccccc4)nc3s2)cc1	x	x	x	14.1%	x
COc1ccc(N2C(=O)c3ccccc3NC23CCCC3)cc1	14.7%	0.2	0.4%	6.31µM*	-1.4%
SMILES	p53 reactivator	IL-2 act	TCR act	BRCA1 expr act	Mito fusion yeast
CSc1nsc(N/N=C/c2ccc3c(c2)OCO3)c1C#N	u	0.2	-8.7%	3.98µM*	2.1%
NC(=O)c1cc(Cc2ccccc2)sc1NC(=O)c1ccco1	u	-2.5	14.9%	7.94µM*	15.8µM*
O=C(CSCc1ccccc1Cl)N1CCN(c2ccccn2)CC1	11.3%	-2.7	5.7%	u	13.0%
CCC(=O)N1CCCc2cc(S(=O)(=O)Nc3ccc(C)c(C)c3)ccc21	x	x	x	0.0%	x
Cc1n[nH]c(=S)n1/N=C/c1ccc(OCc2ccc(Cl)cc2)cc1	13.7%	-1.8	4.0%	5.01µM*	-14.2%
Cc1cc(C=Nc2ccc(/C=C/c3ccnc4ccccc34)cc2)ccc1N(C)C	x	x	x	18.2%	x
CC1=CCC(COC(=O)Nc2ccccc2)CC1 (stereo not given)	u	0.0	-1.6%	3.55µM*	3.1%
Cc1nn(-c2ccccc2)c2c1N(CCCC(=O)NCc1ccc(OC(C)C)cc1)C(=O)CS2	x	x	x	-45.8%	x
CCOC(=O)c1oc2ccc(S(=O)(=O)n3nc(-c4ccc(OC)cc4)cc3N)cc2c1C	9.1%	-3.3	-0.1%[46.1 µM]	-48.5%	12.6µM*
O=C(NC(=S)Nc1ccc2ncccc2c1)c1ccccc1	5.3%	-0.3	x	u	6.2%
CC1CCCN(C(=S)NCCc2ccccc2)C1 (stereo not given)	11.1%	-2.1	-21.4%	10µM*	-1.5%
O=C(Cc1ccc(Cl)cc1)N1CCc2ccccc2C1	x	1.1	-1.9%	10µM*	x
O=C(Nc1ccc2c(c1)OCCO2)c1cccc(S(=O)(=O)N2CCOCC2)c1	14.7%	-1.4	2.3%	10µM*	-0.6%
CCOC(=O)c1ccc(N=NN(C)C)cc1	19.1%	-2.9	-4.5%	12.6µM*	-3.8%
CCS(=O)(=O)N1Cc2ccccc2CC1C(=O)Nc1ccc(C)cc1 (stereo not given)	20.7%	1.9	-2.4%	-2.4%[1.84 µM]	1.3%
Fc1ccc(CSc2ncnc3c2ncn3C2CCCCO2)cc1 (stereo not given)	x	-2.5	4.4%	7.08µM*	x
NC[C@@H]1O[C@H](c2ccccc2)Cc2c1ccc(O)c2O	x	x	x	x	16.4µM*
CCOC(=O)c1nnc2cc(-c3ccc(Br)cc3)nn2c1C	10.3%	1.5	0.6%	26.7%	2.1%
CCCS(=O)(=O)c1ncc(Cl)c(C(=O)N(Cc2ccccc2)Cc2ccco2)n1	x	x	x	-73.5%	x
CC(C)c1ccc(/C=N/NC(=O)c2c(Cl)cnn2C)cc1	u	0.6	1.5%[46.1 µM]	7.08µM*	6.1%
Cc1cccc(-c2cnc3cccnn23)c1	x	0.1	x	u	x
COc1cc(C)c(NC(C)C(=O)c2c(C)[nH]c3ccccc23)cc1OC (stereo not given)	x	x	x	0.0%	x
CN1/C(=C\C=C(/C#N)C(=O)Nc2ccc(Cl)cc2)C(C)(C)c2ccccc21	-7.2%	1.2	-6.7%[46.1 µM]	-2.3%	-2.4%
CCN1C(=O)C2(c3ccccc31)c1c(oc3ccc(C)cc3c1=O)C(=O)N2CCCOC(C)C (stereo not given)	x	x	x	9.7%	x
CC(=O)Nc1cncc(-c2cccc(N(C)C)c2)n1	x	-0.1	x	35.3%	x
Cc1cc(C(=O)N/N=C/c2ccc(C)s2)n[nH]1	u	2.8	0.7%	7.08µM*	-4.3%
O=C(Nc1ccccn1)c1ccc2c(c1)OCCO2	13.4%	0.0	4.0%	-19.1%	-4.7%
Cc1cc(/C=C2\SC(=S)NC2=O)c(C)n1-c1ccc(O)cc1	u	0.9	5.0%	2.24µM*	-8.2%
CC(C)(C)N(Cc1ccccc1)C(=O)CSc1ncn[nH]1	-2.4%	-3.2	-1.5%	-15.8%	31.6µM*
